# Source: PubChem BioAssay (NCI)
# Compounds without any hit were thinned out: in the full panel of roughly 83,000, 20% have a hit.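 Plates (96-well) were seeded with cells, treated with compound at one concentration, and incubated for 48 hours before percent growth was determined.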 Calls of active or inactive are those of the source. Rule for the calls: active = growth percent below 10; inactive = the rest.
# Test system: SNB-75 CNS
# Assay: NCI-60 one-dose screen, 48 h (100 = growth as untreated, 0 = no growth, -100 = all killed)
# Settings: 10 µM unless noted
row,SMILES,growth
1,Cc1ccc(-c2csc(NC(=O)CN3CCN(c4cc5c(cc4F)c(=O)c(C(=O)O)cn5C4CC4)CC3)n2)cc1,20.1% (inactive)
2,CCOC(=O)c1c(C)c2c(n1C)CSc1cc(C(=O)c3ccccc3)c(=O)[nH]c1-2,89.5% [100 µM] (inactive)
3,CC(=O)N(N=Nc1ccccc1)c1cccc2ccccc12,129% (inactive)
4,Cc1ccc(-c2nc(/C=C3/C(=O)Nc4ccccc43)c3ccccn23)cc1,88.9% (inactive)
5,CC(C)c1ccc(NC(=O)Nc2ccc(NC(=O)CCCC(=O)NOCc3ccccc3)cc2)cc1,80.2% (inactive)
6,C=C(C)[C@@H]1CC[C@]2(C(=O)OC)CC[C@]3(C)[C@H](CC[C@@H]4[C@@]5(C)C/C(=C/NC(N)=S)C(=O)C(C)(C)[C@@H]5CC[C@]43C)[C@@H]12,118% (inactive)
7,COc1ccc(/C=C2\COc3ccc(O)c(O)c3C2=O)cc1,44.4% (inactive)
8,Clc1ccc(CNc2c3ccccc3nc3ccccc23)cc1,68.4% (inactive)
9,O=C(Nc1ncc(Cc2ccc(Cl)c(C(F)(F)F)c2)s1)c1ccc2nnsc2c1,90.8% (inactive)
10,C/C(=C(/c1ccc(Cl)cc1)c1ccc(OCCN2CCCC2)cc1)c1ccc(Cl)cc1,115% (inactive)
11,CC(C)CCNC(=O)Cn1cccc(NC(=O)OCc2ccccc2)c1=O,79.9% (inactive)
12,Cc1nc2sc(C(=O)Nc3ccccc3)c(N)c2cc1C(=O)c1ccccc1,26.2% (inactive)
13,COC(=O)c1c2c(c(C)[n+]([O-])c1C)C(=O)C(NCc1ccc(Cl)cc1)=CC2=O,131% (inactive)
14,CCOC(=O)c1cn2ncnc(Oc3ccc(NC(=O)NC4CCCCC4)c(Cl)c3)c2c1C,0.475% (active)
15,CS(=O)(=O)c1cccc(-c2c(-c3cccc(OS(N)(=O)=O)c3)nc3sccn23)c1,70.8% (inactive)
16,O=C(NNc1nccc(Nc2ccc(S(=O)(=O)Nc3ccncc3)cc2)n1)c1ccccc1,99% (inactive)
17,C[C@]12CC[C@@H]3c4ccc(O)c([N+](=O)[O-])c4CC[C@H]3[C@@H]1CCC2=O,58.1% (inactive)
18,O=C(c1ccc(-c2nc(CSc3nc4ccccc4s3)no2)cc1)N1CCSCC1,91.9% (inactive)
19,CCS/C(Nc1ccccc1)=C(\C#N)C(=O)N/N=C/c1ccc(Cl)cc1Cl,-6.89% (active)
20,c1ccc(C2=NN[C@H](c3cn(-c4ccccc4)nc3-c3ccccc3)C2)cc1,-32.7% (active)

row,SMILES,growth
1,COc1cc(/C=C\c2cc(/C=C\c3ccc(O)c(OC)c3)n(C(=O)COc3ccc(Cl)cc3Cl)n2)ccc1O,5.12% (active)
2,Cc1ccccc1NC(=O)c1sc2nc(C)c(C(=O)/C=C/c3ccccc3)cc2c1N,-7.36% (active)
3,CC(C)n1cnc2c(=S)nc[nH]c21,117% (inactive)
4,CCOC(=O)/C=C1\S/C(=N\Nc2cc(=O)[nH]c3ccc(Cl)cc23)N(c2ccccc2)C1=O,87.5% (inactive)
5,COc1cc(-c2cc(-c3ccc(N(C)C)cc3)nc(N3CCC(O)CC3)c2C#N)cc(OC)c1OC,-17.2% (active)
6,CN1C(=O)/C(=C/c2ccc(C(=O)Nc3ncc(Cc4ccc(Cl)cc4)s3)cc2)SC1=S,52.1% (inactive)
7,O=C1c2c(c3c4ccccc4[nH]c3c3ccc4ccccc4c23)C(=O)N1CCN1CCCCC1,52.6% (inactive)
8,O=c1oc2c(cnc3ccccc32)cc1-c1ccsc1,89% (inactive)
9,Cc1cccc2c1NC(=O)C2(c1ccc(O)cc1)c1ccc(O)cc1,23.1% (inactive)
10,CC(=O)OCc1nc(C#N)c(N(C)C)o1,81.5% (inactive)
11,CCN(CC)CCCN1C(=O)c2c(c(C)c3c(oc4cc(O)ccc43)c2C)C1=O,124% (inactive)
12,CCOC(=O)c1c(C)nc2c(c1N)CC(=O)N2Cc1cc(F)cc(Cl)c1,71.6% (inactive)
13,COc1ccc2nc(NC(=O)CSc3nnc4n3S(=O)(=O)c3ccccc3N4C)sc2c1,93.5% (inactive)
14,CCOP(=O)(OCC)c1nc(-c2ccccc2)oc1NCc1cccnc1,92.9% (inactive)
15,C#CCn1cnc2c(Nc3cccc(NC(=O)C=C)c3)ncnc21,66% (inactive)
16,O=C(COc1ccc(-c2nc3ccccc3[nH]2)cc1)N=Nc1c(O)[nH]c2ccc(Cl)cc12,103% (inactive)
17,c1cc2[nH]ncc2cc1-c1nc2ccc3[nH]ncc3c2c2c1CCCC2,-3.31% (active)
18,CCn1c(=S)[nH]c2c(=O)n(C)c(=O)n(C)c21,96.2% (inactive)
19,C=CCn1c(SCC(=O)Nc2ccc(C(=O)/C=C/c3cc4cc(OC)ccc4nc3Cl)cc2)nnc1-c1ccc(Br)cc1,74.8% (inactive)
20,O=C1c2cccc3cccc(c23)C(=O)N1N1C(=O)c2cccc3c(N4CCOCC4)ccc(c23)C1=O,58.5% (inactive)

# Test system: SNB-19 CNS
# Assay: as above
# Settings: 10 µM unless noted
row,SMILES,growth
1,Cc1ccc(-c2csc(NC(=O)CN3CCN(c4cc5c(cc4F)c(=O)c(C(=O)O)cn5C4CC4)CC3)n2)cc1,27.7% (inactive)
2,CCOC(=O)c1c(C)c2c(n1C)CSc1cc(C(=O)c3ccccc3)c(=O)[nH]c1-2,102% [100 µM] (inactive)
3,CC(=O)N(N=Nc1ccccc1)c1cccc2ccccc12,106% (inactive)
4,Cc1ccc(-c2nc(/C=C3/C(=O)Nc4ccccc43)c3ccccn23)cc1,99.6% (inactive)
5,CC(C)c1ccc(NC(=O)Nc2ccc(NC(=O)CCCC(=O)NOCc3ccccc3)cc2)cc1,91.3% (inactive)
6,C=C(C)[C@@H]1CC[C@]2(C(=O)OC)CC[C@]3(C)[C@H](CC[C@@H]4[C@@]5(C)C/C(=C/NC(N)=S)C(=O)C(C)(C)[C@@H]5CC[C@]43C)[C@@H]12,97.1% (inactive)
7,COc1ccc(/C=C2\COc3ccc(O)c(O)c3C2=O)cc1,42% (inactive)
8,Clc1ccc(CNc2c3ccccc3nc3ccccc23)cc1,43.1% (inactive)
9,O=C(Nc1ncc(Cc2ccc(Cl)c(C(F)(F)F)c2)s1)c1ccc2nnsc2c1,46.2% (inactive)
10,C/C(=C(/c1ccc(Cl)cc1)c1ccc(OCCN2CCCC2)cc1)c1ccc(Cl)cc1,85.8% (inactive)
11,CC(C)CCNC(=O)Cn1cccc(NC(=O)OCc2ccccc2)c1=O,103% (inactive)
12,Cc1nc2sc(C(=O)Nc3ccccc3)c(N)c2cc1C(=O)c1ccccc1,21.3% (inactive)
13,COC(=O)c1c2c(c(C)[n+]([O-])c1C)C(=O)C(NCc1ccc(Cl)cc1)=CC2=O,84.4% (inactive)
14,CCOC(=O)c1cn2ncnc(Oc3ccc(NC(=O)NC4CCCCC4)c(Cl)c3)c2c1C,66.1% (inactive)
15,CS(=O)(=O)c1cccc(-c2c(-c3cccc(OS(N)(=O)=O)c3)nc3sccn23)c1,97.5% (inactive)
16,O=C(NNc1nccc(Nc2ccc(S(=O)(=O)Nc3ccncc3)cc2)n1)c1ccccc1,109% (inactive)
17,C[C@]12CC[C@@H]3c4ccc(O)c([N+](=O)[O-])c4CC[C@H]3[C@@H]1CCC2=O,107% (inactive)
18,O=C(c1ccc(-c2nc(CSc3nc4ccccc4s3)no2)cc1)N1CCSCC1,87.7% (inactive)
19,CCS/C(Nc1ccccc1)=C(\C#N)C(=O)N/N=C/c1ccc(Cl)cc1Cl,19.6% (inactive)
20,c1ccc(C2=NN[C@H](c3cn(-c4ccccc4)nc3-c3ccccc3)C2)cc1,55% (inactive)

row,SMILES,growth
1,COc1cc(/C=C\c2cc(/C=C\c3ccc(O)c(OC)c3)n(C(=O)COc3ccc(Cl)cc3Cl)n2)ccc1O,29% (inactive)
2,Cc1ccccc1NC(=O)c1sc2nc(C)c(C(=O)/C=C/c3ccccc3)cc2c1N,2.8% (active)
3,CC(C)n1cnc2c(=S)nc[nH]c21,107% (inactive)
4,CCOC(=O)/C=C1\S/C(=N\Nc2cc(=O)[nH]c3ccc(Cl)cc23)N(c2ccccc2)C1=O,90.6% (inactive)
5,COc1cc(-c2cc(-c3ccc(N(C)C)cc3)nc(N3CCC(O)CC3)c2C#N)cc(OC)c1OC,30.2% (inactive)
6,CN1C(=O)/C(=C/c2ccc(C(=O)Nc3ncc(Cc4ccc(Cl)cc4)s3)cc2)SC1=S,69.3% (inactive)
7,O=C1c2c(c3c4ccccc4[nH]c3c3ccc4ccccc4c23)C(=O)N1CCN1CCCCC1,42.4% (inactive)
8,O=c1oc2c(cnc3ccccc32)cc1-c1ccsc1,94.6% (inactive)
9,Cc1cccc2c1NC(=O)C2(c1ccc(O)cc1)c1ccc(O)cc1,102% (inactive)
10,CC(=O)OCc1nc(C#N)c(N(C)C)o1,95.9% (inactive)
11,CCN(CC)CCCN1C(=O)c2c(c(C)c3c(oc4cc(O)ccc43)c2C)C1=O,-82.8% (active)
12,CCOC(=O)c1c(C)nc2c(c1N)CC(=O)N2Cc1cc(F)cc(Cl)c1,100% (inactive)
13,COc1ccc2nc(NC(=O)CSc3nnc4n3S(=O)(=O)c3ccccc3N4C)sc2c1,112% (inactive)
14,CCOP(=O)(OCC)c1nc(-c2ccccc2)oc1NCc1cccnc1,97.5% (inactive)
15,C#CCn1cnc2c(Nc3cccc(NC(=O)C=C)c3)ncnc21,89.9% (inactive)
16,O=C(COc1ccc(-c2nc3ccccc3[nH]2)cc1)N=Nc1c(O)[nH]c2ccc(Cl)cc12,56.5% (inactive)
17,c1cc2[nH]ncc2cc1-c1nc2ccc3[nH]ncc3c2c2c1CCCC2,24.3% (inactive)
18,CCn1c(=S)[nH]c2c(=O)n(C)c(=O)n(C)c21,100% (inactive)
19,C=CCn1c(SCC(=O)Nc2ccc(C(=O)/C=C/c3cc4cc(OC)ccc4nc3Cl)cc2)nnc1-c1ccc(Br)cc1,78.4% (inactive)
20,O=C1c2cccc3cccc(c23)C(=O)N1N1C(=O)c2cccc3c(N4CCOCC4)ccc(c23)C1=O,87.8% (inactive)
